Results: PubChem BioAssay AID1159580 (chemical genetic matrix, 2015)
Screen size: about 5,500 compounds; about 2,000 (36%) were called active. About 18% were inconclusive and are not listed. Rule as the data show it: active = normalized growth mostly below about 0.91 (no sharp cut-off); inconclusive = no clear call, values can overlap the other calls; inactive = mostly above about 0.92. The list shows a part of the results.

Assay: chemical genetic growth profiling, strain panel (AID 1159580);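 also: tested at 20 µM; growth read once vehicle control cultures reached saturation at 30 °C; 1 = growth at the plate median or of vehicle wells; lower values mean less growth of the strain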
Conditions: S. cerevisiae deletion strains, growth OD

Measured: normalized growth

O=c1ccc2cc(OC3OC(CO)C(O)C(O)C3O)c(O)cc2o1 (stereo not drawn)
inactive: locus YAL021C, strain ccr4, hits give low values 0.959 | locus YAL026C, strain drs2, hits give low values 1 | locus YAL030W, strain snc1, hits give low values 0.986 | locus YBL061C, strain skt5, hits give low values 1 | locus YBR009C, strain hhf1, hits give low values 0.995 | locus YBR023C, strain chs3, hits give low values 0.992 | locus YBR171W, strain sec66, hits give low values 1 | locus YBR231C, strain swc5, hits give low values 1.03 | locus YBR279W, strain paf1, hits give low values 0.998 | locus YCL011C, strain gbp2, hits give low values 0.974 | locus YCL016C, strain dcc1, hits give low values 0.979 | locus YCL069W, strain vba3, hits give low values 0.983 | locus YCR088W, strain abp1, hits give low values 0.985 | locus YDL005C, strain med2, hits give low values 0.989 | locus YDL040C, strain nat1, hits give low values 0.991 | locus YDR001C, strain nth1, hits give low values 0.972 | locus YDR069C, strain doa4, hits give low values 0.998 | locus YDR137W, strain rgp1, hits give low values 0.976 | locus YDR159W, strain sac3, hits give low values 1.06 | locus YDR195W, strain ref2 0.973 | locus YDR297W, strain sur2, hits give low values 0.995 | locus YDR334W, strain swr1, hits give low values 0.991 | locus YDR335W, strain msn5, hits give low values 0.991 | locus YDR392W, strain spt3, hits give low values 0.927 | locus YEL003W, strain gim4, hits give low values 1 | locus YEL037C, strain rad23, hits give low values 0.986 | locus YEL061C, strain CIN8 (second series), hits give low values 0.984 | locus YER015W, strain faa2, hits give low values 1 | locus YER016W, strain bim1, hits give low values 0.993 | locus YER111C, strain swi4, hits give low values 1.01 | locus YER155C, strain BEM2 (second series), hits give low values 1.07 | locus YFR010W, strain ubp6, hits give low values 0.997 | locus YGL167C, strain pmr1, hits give low values 0.989 | locus YGL173C, strain kem1, hits give low values 0.998 | locus YGL227W, strain vid30, hits give low values 0.989 | locus YGL240W, strain doc1, hits give low values 1.04 | locus YGL253W, strain hxk2, hits give low values 0.996 | locus YHR013C, strain ard1, hits give low values 0.992 | locus YHR027C, strain rpn1, hits give low values 0.977 | locus YHR030C, strain SLT2, hits give low values 0.985 | locus YHR079C, strain IRE1, hits give low values 0.969 | locus YHR142W, strain chs7, hits give low values 0.959 | locus YJL092W, strain hpr5, hits give low values 0.981 | locus YJL095W, strain BCK1 (second series), hits give low values 0.995 | locus YJL095W, strain BCK1, hits give low values 0.968 | locus YJL115W, strain asf1, hits give low values 0.973 | locus YJL129C, strain trk1, hits give low values 1 | locus YJL154C, strain vps35, hits give low values 0.981 | locus YJL164C, strain tpk1, hits give low values 0.947 | locus YJL166W, strain qcr8, hits give low values 1 | locus YJR066W, strain TOR1, hits give low values 0.919 | locus YKL160W, strain elf1, hits give low values 0.966 | locus YKR026C, strain gcn3, hits give low values 1 | locus YKR091W, strain srl3, hits give low values 0.989 | locus YLL001W, strain dnm1, hits give low values 0.993 | locus YLL026W, hits give low values 0.988 | locus YLL041C, strain sdh2, hits give low values 0.983 | locus YLR027C, strain aat2, hits give low values 1.01 | locus YLR113W, strain HOG1, hits give low values 0.973 | locus YLR221C, strain rsa3, hits give low values 1.04 | locus YLR258W, strain gsy2, hits give low values 0.972 | locus YLR262C, strain YPT6 (second series), hits give low values 0.98 | locus YLR320W, strain mms22, hits give low values 1.04 | locus YLR342W, strain FKS1, hits give low values 0.995 | locus YLR357W, strain rsc2, hits give low values 1 | locus YLR370C, strain arc18, hits give low values 1.02 | locus YLR384C, strain iki3, hits give low values 1.01 | locus YML120C, strain ndi1, hits give low values 0.988 | locus YMR058W, strain fet3, hits give low values 1 | locus YMR125W, strain sto1, hits give low values 0.92 | locus YMR129W, hits give low values 0.993 | locus YMR205C, strain PFK2, hits give low values 0.969 | locus YMR231W, strain pep5, hits give low values 1 | locus YNL071W, strain lat1, hits give low values 0.988 | locus YNL183C, strain NPR1, hits give low values 0.897 | locus YNL209W, strain ssb2, hits give low values 0.99 | locus YNL248C, strain rpa49, hits give low values 1.04 | locus YNL322C, strain KRE1 (second series), hits give low values 1.01 | locus YNR049C, strain mso1, hits give low values 0.982 | locus YOR001W, strain rrp6, hits give low values 1.02 | locus YOR070C, strain gyp1, hits give low values 0.998 | locus YOR080W, strain dia2, hits give low values 1.01 | locus YOR083W, strain WHI5, hits give low values 0.964 | locus YOR106W, strain vam3, hits give low values 0.939 | locus YOR231W, strain MKK1, hits give low values 0.973 | locus YOR265W, strain rbl2, hits give low values 1 | locus YOR270C, strain vph1, hits give low values 1.03 | locus YOR290C, strain snf2, hits give low values 0.919 | locus YPL051W, strain arl3, hits give low values 1.02 | locus YPL078C, strain atp4, hits give low values 0.935 | locus YPL106C, strain sse1, hits give low values 1.01 | locus YPL240C, strain hsp82, hits give low values 0.998 | locus YPL256C, strain CLN2, hits give low values 0.956
